# Hits are enriched below; roughly 7.2% of the tested compounds scored in any of these assays.
# HEK293 viab: cell viability loss counter-screen. HEK-293-SNCA-luc viability, GF-AFC fluorescence, 24 h. Potency, µM (top dose mostly 57.1 µM), for the others: at the top dose activity change, negative = cytotoxicity, actives largely listed as cytotoxic. hit rate 0.12% among 150,000;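 further: 0% = DMSO-treated cells and -100% = medium-only wells without cells; nearly all actives have a fitted effect of over 30% in size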
#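 HEK-293-SNCA-luc cells (1500/well) plated 24 h, then exposed 24 h to a dilution series; GF-AFC added 30 min at 37C, fluorescence 405/540 nm; normalised to medium-only and DMSO wells, Hill fit.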
# Luciferase inh: Photinus pyralis luciferase inhibition | AID 1347043 | purified P. pyralis luciferase, luminescence, biochemical | P08659 | hit rate 2.5% among 76,000 | Potency, µM (highest dose often 115 µM), hits mostly inhibitors; further: nearly all actives have a fitted effect of over 65% in size
# Target sequence (P08659 whole entry, looked up): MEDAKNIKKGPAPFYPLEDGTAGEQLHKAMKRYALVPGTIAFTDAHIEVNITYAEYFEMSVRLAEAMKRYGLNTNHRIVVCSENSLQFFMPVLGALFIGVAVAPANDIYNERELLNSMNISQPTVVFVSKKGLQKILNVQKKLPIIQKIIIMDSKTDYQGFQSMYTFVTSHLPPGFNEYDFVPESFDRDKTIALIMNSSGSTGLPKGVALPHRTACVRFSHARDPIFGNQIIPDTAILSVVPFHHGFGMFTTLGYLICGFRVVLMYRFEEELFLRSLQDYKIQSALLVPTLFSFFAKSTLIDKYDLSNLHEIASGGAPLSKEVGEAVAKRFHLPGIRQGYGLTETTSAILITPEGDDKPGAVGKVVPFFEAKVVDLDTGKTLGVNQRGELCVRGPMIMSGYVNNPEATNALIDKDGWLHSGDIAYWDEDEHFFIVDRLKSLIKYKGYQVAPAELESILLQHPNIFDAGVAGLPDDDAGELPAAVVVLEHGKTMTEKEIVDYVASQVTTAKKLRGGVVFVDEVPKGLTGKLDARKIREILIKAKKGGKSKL
#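 Purified 10nM P. pyralis luciferase with 10uM D-luciferin and 10uM ATP in 50mM Tris acetate pH 7.5, 10mM Mg acetate, 0.01% Tween-20, 0.05% BSA. qHTS titration; luminescence read by CCD imager.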
# SNCA expr inhib: SNCA gene expression inhibition | hit rate 0.17% among 140,000 | Potency, µM (doses to about 57.2 µM), for the others: at the highest dose activity change, negative = inhibition, actives largely listed as inhibitors | HEK-293 SNCA-luciferase knock-in, luminescence, 24 h | AID 1671194;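 further: plate controls were DMSO cells for no effect and cell-free wells for full effect; nearly all actives have a fitted effect of over 45% in size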
# HEK cytotox: HEK 293 cell cytotoxicity. HEK 293 viability, ATP luminescence (CellTiter-Glo), 48-72 h. Potency, µM (doses to about 115 µM), without a hit: top-dose activity change, negative = cytotoxicity, actives largely listed as inhibitors. hit rate 6.6% among 94,000; further: nearly all actives have a fitted effect of over 60% in size
#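 CellTiter-Glo luminescence (cellular ATP) was read after 48 or 72 hr of compound exposure at 37 degree Celsius. Cells were HEK 293 plated at 250 cells/well.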
# 3T3 cytotox: cytotoxic compounds in NIH 3T3 cells. NIH 3T3 viability, CellTiter-Glo ATP luminescence, 48-72 h. Potency, µM (titrated, usually from 96.7 µM), inactives show top-dose activity change, negative = cytotoxicity, actives largely listed as inhibitors. hit rate 4.3% among 94,000. AID 1345082; further: nearly all actives have a fitted effect of over 55% in size
#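 First NIH 3T3 cells are plated at 400 cells/well; next compound is pinned in; then plates incubate 48 or 72 hr at 37 °C; finally CellTiter-Glo is added and luminescence read after 10 min.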
# NPR1 antag: antagonists of human natriuretic peptide receptor Npr1 | hit rate 1.6% among 76,000 | HEK293 hNpr1 GloSensor cGMP, ANP-stimulated luminescence | Potency, µM (highest dose often 46.3 µM), inactives show at the top dose activity change, negative = inhibition, usual class: inhibitors; calls by dose curve; further: nearly all actives have a fitted effect of over 60% in size
#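 HEK293 cells stably expressing human Npr1 and cGMP GloSensor pGS-40F, loaded 2 h with 2% GloSensor reagent, given compound 30 min at room temperature. Luminescence read before and 20 min after 0.1 nM hNppA.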
# Starred values were filed as active, the others as inactive; i = inactive; ? = inconclusive; · = no result shown; ! = not confirmed by another sample; [ ] = dose if it differs, or a comment. Unless noted, the call rests on the fitted dose curve; in most records, active means well fitted curve in the direction sought with a large enough effect; inconclusive means small, poorly fitted or top-dose-only effect, or another doubt; inactive means no such curve, though single readings can be large; an effect the other way counts as inactive or inconclusive. Unless noted, on the % scale 0 is the no-effect control and ±100 the full control effect; potency means the concentration at half of the fitted maximal effect.
SMILES,HEK293 viab,Luciferase inh,SNCA expr inhib,HEK cytotox,3T3 cytotox,NPR1 antag
O=C(c1ccccc1Cl)N1CCC2(C1)C(=O)N(CCc1ccccc1)c1ccccc12 (configuration not stated),?,i,?,39.8µM*!,?,62.4%
CNC(=O)C1(C)CN(Cc2ccccc2)Cc2ccc(Nc3ccccc3)nc21 (configuration not stated),?,?,-14.2%[87.6 µM],79.4µM*,?,?
Cc1ccc(-c2cc3c(ccn3Cc3cccnc3)c(C3=CCOCC3)n2)cn1,-1.9%[87.6 µM],i,-8.1%[87.6 µM],44.7µM*,?,-0.8%[70.6 µM]
COc1ccc(CCNC(=O)c2ccc3nnc(C4CCCC4)n3c2)cc1,-1.6%,·,-32.9%,?,?,·
Cc1ccccc1CCC1CCCNC1 (configuration not stated),5.5%,i,-4.0%,-18.6%,-17.6%,6.0%
CCN1c2cc(C(=O)N3CCN(c4ccc(F)cc4)CC3)ccc2C(=O)N2CCCCC21 (configuration not stated),5.9%[12.5 µM],i,-4.1%,44.7µM*,-22.5%,7.2%
COc1cccc(CNC(=O)C2CCCN2Cc2ccc(-c3cccc(OC)c3)cc2)c1 (configuration not stated),-13.6%,·,16.2%,?,35.5µM*,·
COc1cccc(CN2C(=O)OC3(CCN(Cc4c[nH]c5ccccc45)CC3)C2(C)c2cccnc2)c1 (configuration not stated),-4.2%,i,?,?,31.6µM*,-0.6%
CC(=O)N1CCN(c2nc3c(s2)CC(C(=O)Nc2ccc(F)c(Cl)c2)CC3)CC1 (configuration not stated),-15.3%,i,?,7.94µM*,20µM*,?
COc1ccc(-c2cc(C[C@H]3CNCC[C@H]3CC(=O)NCc3cccnc3)no2)cc1,-0.2%[87.6 µM],i,3.8%[87.6 µM],-15.0%[172 µM],-23.0%[174 µM],-8.9%[70.6 µM]
O=S(=O)(c1ccc(F)cc1)N1CCC(OC2CCN(Cc3ccccc3)CC2)CC1,-10.3%,i,-12.4%,?,?,-0.1%
CSc1ccc(-c2cccc(CN3CCC(NC(=O)NC4CCCC4)CC3)c2)cc1,·,·,·,-9.2%,-17.0%,·
CN(C)C[C@@H]1CN(Cc2cccnc2)C[C@H]1NC(=O)c1ccc(F)c(Cl)c1,-18.7%,i,-15.5%,?,-5.3%,1.7%
COC1CN(c2cccc(F)c2)C12CCN(C(=O)c1ccncc1)CC2 (configuration not stated),2.3%,i,5.8%,-21.6%,-8.6%,-0.1%
CN(C)C[C@@H]1CN(c2ncccn2)C[C@H]1NC(=O)CCCc1ccccc1,-0.1%,i,-5.1%,-8.7%,-8.1%,0.7%
Cc1nc(-c2ccc(Cl)cc2)n(Cc2ccccc2)c(=O)c1CCO,6.6%,i,17.0%,44.7µM*,?,-1.5%
COc1ccc(-c2cc(N3CCCC(NC(=O)c4cccc(Br)c4)C3)n[nH]2)cc1 (configuration not stated),?,?,-21.3%,?,?,-29.4%
COc1cccc(-c2ccc(NC(=O)C3CCCN3Cc3cnn(C)c3)cc2)c1 (configuration not stated),-4.0%,i,47.6%,44.7µM*,?,-0.8%
O=C(NCc1ccc(F)c(F)c1)C1CCCN(c2ccnc3ccnn23)C1 (configuration not stated),-11.8%,·,10.2%,?,?,·
Cc1csc(NC(=O)c2nc3c(o2)CCN(CC2CC2)CC3)n1,1.4%[87.6 µM],17.8µM*,37.3%[87.6 µM],-5.1%[172 µM],?,-4.7%[70.6 µM]
O=C(C1CCN(Cc2ccccc2-c2ccccc2F)CC1)N1CCOCC1,?,·,-7.9%,-23.1%,-21.7%,·
COc1ccccc1-c1ccc(CN2CCCCC2C(=O)NCc2ccc3c(c2)OCO3)cc1 (configuration not stated),·,·,·,25.1µM*,?,·
CCc1cccc2c(C(CC(=O)NCCc3ccccc3)c3cccc4c3OCO4)c[nH]c12 (configuration not stated),?,?,-26.0%,17.8µM*,17.8µM*,-19.7%
CC(C)Cn1c(CNC(=O)OC(C)(C)C)nc2cccnc21,-10.0%[87.6 µM],i,7.0%[87.6 µM],?,44.7µM*!,4.8%[70.6 µM]
COc1ccc(C(=O)NC2CCCN(c3cc(-c4ccc(F)cc4)[nH]n3)C2)cc1 (configuration not stated),?,?,23.3%,?,?,-12.0%
SMILES,HEK293 viab,Luciferase inh,SNCA expr inhib,HEK cytotox,3T3 cytotox,NPR1 antag
O=C(NCCCc1ccccc1)C1CCCN(Cc2cccc(-c3cccs3)c2)C1 (configuration not stated),-13.4%,·,-19.0%,?,?,·
Cc1cc(C(=O)N2CCCN(Cc3ccncc3)C(c3ccccc3)CC(=O)NCC2)n(C)n1 (configuration not stated),3.5%,i,18.3%,-26.1%,-19.5%,8.5%
O=C(c1n[nH]c(=O)c2ccccc12)N1CCCC1c1nc(CCOCC2CC2)no1 (configuration not stated),-27.6%,i,4.5%,-0.6%,i,7.2%
CS(=O)(=O)N1CCCC(C(=O)NCC2CCN(Cc3ccc(F)cc3)CC2)CCNC(=O)CC1 (configuration not stated),3.7%,i,-9.7%,1.4%,i,7.2%
CNc1nc2c(s1)C[C@]1(C)CCC([C@H](C)C(=O)N3CCSCC3)[C@H](O)[C@H]1[C@@H]2C (some centres not stated),0.8%[87.6 µM],?,-2.1%[87.6 µM],?,-28.2%[174 µM],1.9%[70.6 µM]
COc1ccccc1CN1Cc2[nH]cnc2C[C@H]1c1nc(-c2cccc(C)c2)no1,-16.0%[87.6 µM],i,?,63.1µM*,70.8µM*,-26.2%[70.6 µM]
CN(Cc1cc2n(n1)CCCNC2)Cc1nc(-c2ccccc2)cs1,3.1%,i,7.7%,-12.8%,-24.5%,5.9%
CCNC(=O)NCC1CCN(Cc2cc(Cl)cc(Cl)c2)C1 (configuration not stated),6.4%,i,12.5%,i,i,2.8%
COc1ccc(-c2[nH]nc3ncc(-c4ccccc4F)nc23)c(C)c1,4.4%[87.6 µM],i,48.0%[87.6 µM],63.1µM*,50.1µM*,-13.2%[70.6 µM]
Cc1cccc(CC(=O)NC2CCN(c3cc(-c4cccs4)[nH]n3)C2)c1 (configuration not stated),-13.9%,i,4.8%,35.5µM*,?,-16.1%
CC(=O)NC1(C)CCCN(Cc2cc(-c3cccc(N(C)C)c3)cs2)C1 (configuration not stated),-12.7%[87.6 µM],70.8µM*,39.8%[87.6 µM],63.1µM*,?,-0.8%[70.6 µM]
O=C(Nc1ccon1)c1cnc2n[nH]c(-c3ccccc3)c2n1,?,i,?,?,31.6µM*,-4.7%[70.6 µM]
COc1ccc(-c2noc([C@@H]3CCCN3C(=O)COc3cccc(C)c3)n2)cc1,-12.6%,i,-10.5%,?,?,-17.0%
CCCS(=O)(=O)Nc1ccc(F)c(C(=O)c2c[nH]c3ncc(Cl)cc23)c1F,?,·,12.1µM*,·,·,·
